The results in this text go back to ChEMBL document CHEMBL1961873, “Compounds: GSK PKIS; Assays: Nanosyn kinase panel” (2012).

Structures are written as SMILES.

In experiment [1] the target is Sphingosine kinase 1 (Homo sapiens) (UniProt Q9NYA1). Conditions: at 1 µM.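 Further: mean SPHK1 inhibition value reported from the GSK PKIS kinase panel screen.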
Experiment [2] addresses T1, Sphingosine kinase 2 (Homo sapiens) (UniProt Q9NRA0).
T1 sequence (whole entry): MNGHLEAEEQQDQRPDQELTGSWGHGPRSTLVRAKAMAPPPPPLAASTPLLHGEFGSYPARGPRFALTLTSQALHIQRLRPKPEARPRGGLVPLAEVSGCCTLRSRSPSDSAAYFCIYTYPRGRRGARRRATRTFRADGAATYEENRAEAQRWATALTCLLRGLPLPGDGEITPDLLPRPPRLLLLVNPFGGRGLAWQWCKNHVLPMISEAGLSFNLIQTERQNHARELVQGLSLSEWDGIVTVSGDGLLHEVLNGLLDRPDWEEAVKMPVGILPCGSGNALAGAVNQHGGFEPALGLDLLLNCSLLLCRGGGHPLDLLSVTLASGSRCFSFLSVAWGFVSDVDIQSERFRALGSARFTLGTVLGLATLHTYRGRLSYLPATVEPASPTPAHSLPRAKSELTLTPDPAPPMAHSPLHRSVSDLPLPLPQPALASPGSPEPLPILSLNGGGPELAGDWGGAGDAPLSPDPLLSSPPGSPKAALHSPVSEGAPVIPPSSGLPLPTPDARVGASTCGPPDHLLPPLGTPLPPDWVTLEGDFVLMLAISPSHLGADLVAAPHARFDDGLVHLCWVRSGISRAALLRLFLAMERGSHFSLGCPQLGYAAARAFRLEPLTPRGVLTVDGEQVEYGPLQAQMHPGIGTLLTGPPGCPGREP
Conditions: at 0.1 µM.

The target of experiment [3] is T1, Sphingosine kinase 2 (Homo sapiens). The note with it: at 1 µM.
Experiment [4] has as its target Casein kinase II subunit alpha (Homo sapiens) (UniProt P68400). The note with it: at 0.1 µM.
Experiment [5] has the same target. The note with it: at 1 µM.
Experiment [6] addresses T2, Inhibitor of nuclear factor kappa-B kinase subunit alpha (Homo sapiens) (UniProt O15111).
T2 sequence (whole entry): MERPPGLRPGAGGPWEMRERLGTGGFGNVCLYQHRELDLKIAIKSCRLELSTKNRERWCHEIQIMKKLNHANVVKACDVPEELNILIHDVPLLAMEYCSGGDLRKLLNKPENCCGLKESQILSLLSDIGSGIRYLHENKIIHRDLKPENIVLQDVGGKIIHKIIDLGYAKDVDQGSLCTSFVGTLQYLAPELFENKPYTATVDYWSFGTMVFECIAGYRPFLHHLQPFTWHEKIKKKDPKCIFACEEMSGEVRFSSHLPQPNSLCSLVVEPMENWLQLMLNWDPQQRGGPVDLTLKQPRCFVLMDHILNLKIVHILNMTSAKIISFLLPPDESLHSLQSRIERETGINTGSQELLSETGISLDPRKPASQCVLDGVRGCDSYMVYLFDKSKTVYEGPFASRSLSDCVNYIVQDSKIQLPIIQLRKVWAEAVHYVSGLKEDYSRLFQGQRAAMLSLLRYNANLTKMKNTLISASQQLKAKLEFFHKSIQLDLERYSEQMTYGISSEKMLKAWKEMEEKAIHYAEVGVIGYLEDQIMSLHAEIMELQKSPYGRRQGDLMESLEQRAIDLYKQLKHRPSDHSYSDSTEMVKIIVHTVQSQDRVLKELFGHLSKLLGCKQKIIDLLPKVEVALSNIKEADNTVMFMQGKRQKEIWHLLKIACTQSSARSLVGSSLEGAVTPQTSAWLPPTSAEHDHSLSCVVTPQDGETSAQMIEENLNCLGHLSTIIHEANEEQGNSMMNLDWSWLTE
Conditions: at 0.1 µM.

In experiment [7] the target is T2, Inhibitor of nuclear factor kappa-B kinase subunit alpha (Homo sapiens). The note with it: at 1 µM.
Experiment [8] addresses T3, Inhibitor of nuclear factor kappa-B kinase subunit beta (Homo sapiens) (UniProt O14920).
T3 sequence (whole entry): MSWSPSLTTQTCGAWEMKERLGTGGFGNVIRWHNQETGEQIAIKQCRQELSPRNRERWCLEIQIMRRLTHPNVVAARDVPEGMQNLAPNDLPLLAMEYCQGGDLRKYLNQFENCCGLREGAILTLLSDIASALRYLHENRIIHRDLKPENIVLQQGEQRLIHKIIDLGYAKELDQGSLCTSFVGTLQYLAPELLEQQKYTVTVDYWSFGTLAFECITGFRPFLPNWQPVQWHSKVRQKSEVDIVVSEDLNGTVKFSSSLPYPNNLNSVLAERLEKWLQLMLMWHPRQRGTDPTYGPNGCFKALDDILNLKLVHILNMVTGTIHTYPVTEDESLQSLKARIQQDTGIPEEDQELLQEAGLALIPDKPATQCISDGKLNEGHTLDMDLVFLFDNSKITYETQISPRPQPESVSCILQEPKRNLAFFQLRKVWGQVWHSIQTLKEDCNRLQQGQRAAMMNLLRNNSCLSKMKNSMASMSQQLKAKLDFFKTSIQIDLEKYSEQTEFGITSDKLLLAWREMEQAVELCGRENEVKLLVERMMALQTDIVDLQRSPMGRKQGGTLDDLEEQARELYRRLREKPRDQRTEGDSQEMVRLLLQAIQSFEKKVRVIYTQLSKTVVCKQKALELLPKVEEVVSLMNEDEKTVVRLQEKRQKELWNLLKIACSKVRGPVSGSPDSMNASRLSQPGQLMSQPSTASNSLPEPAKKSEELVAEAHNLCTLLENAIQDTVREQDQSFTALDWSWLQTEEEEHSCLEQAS
The note with it: at 0.1 µM.

Experiment [9] deals with T3, Inhibitor of nuclear factor kappa-B kinase subunit beta (Homo sapiens). The note with it: at 1 µM.
Experiment [10] deals with T4, Inhibitor of nuclear factor kappa-B kinase subunit epsilon (Homo sapiens) (UniProt Q14164).
T4 sequence (whole entry): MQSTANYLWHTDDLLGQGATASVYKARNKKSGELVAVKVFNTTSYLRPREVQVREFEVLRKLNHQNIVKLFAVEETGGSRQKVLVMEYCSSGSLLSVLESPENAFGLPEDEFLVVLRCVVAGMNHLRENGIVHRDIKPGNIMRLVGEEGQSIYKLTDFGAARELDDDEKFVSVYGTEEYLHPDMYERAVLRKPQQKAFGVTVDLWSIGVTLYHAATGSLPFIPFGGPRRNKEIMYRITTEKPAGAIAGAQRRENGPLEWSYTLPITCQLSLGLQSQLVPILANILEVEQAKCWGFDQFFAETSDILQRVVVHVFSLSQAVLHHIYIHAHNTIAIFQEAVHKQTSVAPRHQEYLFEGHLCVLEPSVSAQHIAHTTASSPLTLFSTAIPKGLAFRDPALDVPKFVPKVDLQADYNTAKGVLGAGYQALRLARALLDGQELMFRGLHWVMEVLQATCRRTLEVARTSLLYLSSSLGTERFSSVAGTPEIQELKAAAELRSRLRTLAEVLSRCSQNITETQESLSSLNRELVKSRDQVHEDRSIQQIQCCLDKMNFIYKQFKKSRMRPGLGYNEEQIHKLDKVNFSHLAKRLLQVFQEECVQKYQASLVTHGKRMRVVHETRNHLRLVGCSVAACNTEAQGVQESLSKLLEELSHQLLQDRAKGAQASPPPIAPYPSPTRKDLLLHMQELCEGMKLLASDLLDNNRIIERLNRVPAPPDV
The note with it: at 0.1 µM.

In experiment [11] the target is T4, Inhibitor of nuclear factor kappa-B kinase subunit epsilon (Homo sapiens). The note with it: at 1 µM.
The target in experiment [12] is T5, Serine/threonine-protein kinase Nek1 (Homo sapiens) (UniProt Q96PY6).
T5 sequence (whole entry): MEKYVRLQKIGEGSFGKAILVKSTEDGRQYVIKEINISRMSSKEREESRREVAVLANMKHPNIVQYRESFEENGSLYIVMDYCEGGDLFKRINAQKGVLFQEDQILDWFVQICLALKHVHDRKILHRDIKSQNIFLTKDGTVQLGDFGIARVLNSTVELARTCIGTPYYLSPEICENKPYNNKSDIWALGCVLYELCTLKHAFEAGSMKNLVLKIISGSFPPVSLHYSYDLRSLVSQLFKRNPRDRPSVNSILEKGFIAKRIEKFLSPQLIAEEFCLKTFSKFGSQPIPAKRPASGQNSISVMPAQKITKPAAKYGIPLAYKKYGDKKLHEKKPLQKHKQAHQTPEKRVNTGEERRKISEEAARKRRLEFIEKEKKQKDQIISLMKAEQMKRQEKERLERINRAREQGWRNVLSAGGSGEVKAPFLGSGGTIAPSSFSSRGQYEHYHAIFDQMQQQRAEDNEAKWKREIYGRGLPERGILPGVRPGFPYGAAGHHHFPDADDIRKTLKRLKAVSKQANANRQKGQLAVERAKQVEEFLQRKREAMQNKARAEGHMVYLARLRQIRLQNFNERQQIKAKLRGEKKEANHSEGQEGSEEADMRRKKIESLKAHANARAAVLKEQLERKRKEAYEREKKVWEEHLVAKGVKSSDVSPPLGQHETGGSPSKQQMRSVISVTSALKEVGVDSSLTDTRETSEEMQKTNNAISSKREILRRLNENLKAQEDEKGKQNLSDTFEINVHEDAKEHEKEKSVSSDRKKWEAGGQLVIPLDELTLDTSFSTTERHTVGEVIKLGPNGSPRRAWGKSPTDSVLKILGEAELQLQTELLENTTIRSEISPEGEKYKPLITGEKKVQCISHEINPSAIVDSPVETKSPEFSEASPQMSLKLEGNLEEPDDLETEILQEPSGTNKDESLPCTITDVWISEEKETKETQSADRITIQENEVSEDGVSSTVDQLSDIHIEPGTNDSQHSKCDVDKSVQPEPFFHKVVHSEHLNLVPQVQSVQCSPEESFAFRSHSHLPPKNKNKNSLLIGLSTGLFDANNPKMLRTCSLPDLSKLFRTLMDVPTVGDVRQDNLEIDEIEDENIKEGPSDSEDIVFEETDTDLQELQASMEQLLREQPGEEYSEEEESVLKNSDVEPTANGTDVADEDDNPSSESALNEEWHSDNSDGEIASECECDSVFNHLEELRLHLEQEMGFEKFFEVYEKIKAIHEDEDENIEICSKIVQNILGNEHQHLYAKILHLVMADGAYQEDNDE
Conditions: at 0.1 µM.

Experiment [13] deals with T5, Serine/threonine-protein kinase Nek1 (Homo sapiens). The note with it: at 1 µM.
Experiment [14] deals with T6, Serine/threonine-protein kinase Nek2 (Homo sapiens) (UniProt P51955).
T6 sequence (whole entry): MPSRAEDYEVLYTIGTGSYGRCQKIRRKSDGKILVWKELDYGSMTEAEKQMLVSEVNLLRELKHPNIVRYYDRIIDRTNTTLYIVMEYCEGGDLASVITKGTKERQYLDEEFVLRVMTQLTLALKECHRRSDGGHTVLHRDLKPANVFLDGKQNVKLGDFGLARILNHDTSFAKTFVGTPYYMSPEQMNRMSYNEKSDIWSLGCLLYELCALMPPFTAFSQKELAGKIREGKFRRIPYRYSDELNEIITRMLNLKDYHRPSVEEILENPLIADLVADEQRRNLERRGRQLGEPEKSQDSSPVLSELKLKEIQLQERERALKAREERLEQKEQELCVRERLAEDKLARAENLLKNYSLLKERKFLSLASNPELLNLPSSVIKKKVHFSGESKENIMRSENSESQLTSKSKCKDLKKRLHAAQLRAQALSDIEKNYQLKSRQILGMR
Conditions: at 0.1 µM.

The target in experiment [15] is T6, Serine/threonine-protein kinase Nek2 (Homo sapiens). Conditions: at 1 µM.
Experiment [16] deals with Serine/threonine-protein kinase Nek6 (Homo sapiens) (UniProt Q9HC98). Conditions: at 0.1 µM.
Sequence of Serine/threonine-protein kinase Nek6 (Homo sapiens) (Q9HC98 whole entry): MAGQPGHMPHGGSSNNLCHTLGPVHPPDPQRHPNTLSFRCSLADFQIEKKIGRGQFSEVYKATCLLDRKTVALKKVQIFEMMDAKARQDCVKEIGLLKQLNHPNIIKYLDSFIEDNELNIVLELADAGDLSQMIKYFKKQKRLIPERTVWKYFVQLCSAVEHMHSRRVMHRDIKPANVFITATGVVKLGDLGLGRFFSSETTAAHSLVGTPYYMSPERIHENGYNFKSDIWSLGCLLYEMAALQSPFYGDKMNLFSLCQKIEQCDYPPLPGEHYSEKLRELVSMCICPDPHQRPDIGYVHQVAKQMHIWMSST
The target is the same in experiment [17]. The note with it: at 1 µM.
The target of experiment [18] is Serine/threonine-protein kinase Nek7 (Homo sapiens) (UniProt Q8TDX7). The note with it: at 0.1 µM.
Sequence of Serine/threonine-protein kinase Nek7 (Homo sapiens) (Q8TDX7 whole entry, looked up): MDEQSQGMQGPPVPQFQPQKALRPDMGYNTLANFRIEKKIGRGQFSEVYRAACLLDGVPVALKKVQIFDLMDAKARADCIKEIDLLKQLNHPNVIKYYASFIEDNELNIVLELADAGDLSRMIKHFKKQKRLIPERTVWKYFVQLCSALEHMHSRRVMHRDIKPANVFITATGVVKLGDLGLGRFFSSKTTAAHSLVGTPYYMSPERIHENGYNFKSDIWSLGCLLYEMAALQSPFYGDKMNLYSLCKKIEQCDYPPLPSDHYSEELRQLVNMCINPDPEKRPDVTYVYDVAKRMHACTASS
The target is the same in experiment [19]. The note with it: at 1 µM.
The target in experiment [20] is T7, Serine/threonine-protein kinase Nek9 (Homo sapiens) (UniProt Q8TD19).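 Further: reported value is the mean percent inhibition of NEK9.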
T7 sequence (whole entry): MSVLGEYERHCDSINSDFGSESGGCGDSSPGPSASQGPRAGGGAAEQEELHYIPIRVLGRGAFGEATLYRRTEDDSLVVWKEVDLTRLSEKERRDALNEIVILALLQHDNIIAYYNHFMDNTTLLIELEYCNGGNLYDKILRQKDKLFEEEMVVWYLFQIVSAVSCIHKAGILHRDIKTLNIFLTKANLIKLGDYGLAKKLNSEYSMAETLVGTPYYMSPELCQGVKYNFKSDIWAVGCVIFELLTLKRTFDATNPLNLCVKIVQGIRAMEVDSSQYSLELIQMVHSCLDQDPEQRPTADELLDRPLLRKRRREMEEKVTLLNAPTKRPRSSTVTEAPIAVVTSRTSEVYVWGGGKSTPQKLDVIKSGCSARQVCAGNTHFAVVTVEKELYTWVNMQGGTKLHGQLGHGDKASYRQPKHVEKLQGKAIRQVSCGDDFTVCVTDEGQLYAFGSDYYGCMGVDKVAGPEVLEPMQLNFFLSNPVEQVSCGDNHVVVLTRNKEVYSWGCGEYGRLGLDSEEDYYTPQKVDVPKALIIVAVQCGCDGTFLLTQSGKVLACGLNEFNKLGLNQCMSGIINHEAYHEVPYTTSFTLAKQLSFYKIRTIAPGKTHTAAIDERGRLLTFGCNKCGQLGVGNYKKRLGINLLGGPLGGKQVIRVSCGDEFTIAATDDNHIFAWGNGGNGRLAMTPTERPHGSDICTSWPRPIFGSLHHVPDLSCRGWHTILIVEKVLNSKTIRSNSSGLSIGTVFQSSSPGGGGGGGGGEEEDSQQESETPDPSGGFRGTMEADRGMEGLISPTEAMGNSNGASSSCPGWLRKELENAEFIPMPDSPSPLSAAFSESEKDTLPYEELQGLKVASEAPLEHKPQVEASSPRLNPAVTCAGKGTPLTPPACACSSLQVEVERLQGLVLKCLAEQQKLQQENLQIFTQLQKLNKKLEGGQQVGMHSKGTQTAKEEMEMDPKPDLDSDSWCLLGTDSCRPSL
Conditions: at 0.1 µM.

Sequence of Casein kinase II subunit alpha (Homo sapiens) (P68400 whole entry, looked up): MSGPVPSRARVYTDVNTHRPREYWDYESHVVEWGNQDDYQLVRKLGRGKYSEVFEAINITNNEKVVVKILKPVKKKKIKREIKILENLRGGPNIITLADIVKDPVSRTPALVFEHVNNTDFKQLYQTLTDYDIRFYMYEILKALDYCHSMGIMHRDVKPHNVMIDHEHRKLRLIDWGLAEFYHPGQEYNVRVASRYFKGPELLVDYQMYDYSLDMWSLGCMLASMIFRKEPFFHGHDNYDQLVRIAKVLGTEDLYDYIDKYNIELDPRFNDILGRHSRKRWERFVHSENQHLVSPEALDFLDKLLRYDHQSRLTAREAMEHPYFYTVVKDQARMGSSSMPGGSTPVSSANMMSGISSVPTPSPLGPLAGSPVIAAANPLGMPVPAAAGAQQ
Sequence of Sphingosine kinase 1 (Homo sapiens) (Q9NYA1 whole entry): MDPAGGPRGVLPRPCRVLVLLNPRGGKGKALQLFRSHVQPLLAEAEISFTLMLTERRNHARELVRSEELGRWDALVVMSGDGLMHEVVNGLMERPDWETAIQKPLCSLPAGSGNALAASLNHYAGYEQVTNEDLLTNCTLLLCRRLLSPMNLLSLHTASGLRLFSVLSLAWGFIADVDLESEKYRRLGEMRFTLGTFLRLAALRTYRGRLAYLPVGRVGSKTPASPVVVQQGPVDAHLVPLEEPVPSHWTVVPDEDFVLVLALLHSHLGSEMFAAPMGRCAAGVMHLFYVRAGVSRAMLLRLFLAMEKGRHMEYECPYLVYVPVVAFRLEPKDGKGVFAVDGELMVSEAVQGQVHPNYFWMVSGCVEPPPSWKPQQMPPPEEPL

What is called inhibition is the drop in the measured response relative to a control, in per cent. Regarding `COc1ccc2ncn(-c3cc(O[C@H](C)c4ccccc4C(F)(F)F)c(C(N)=O)s3)c2c1`, the inhibition is 2.4% in [1]; -0.06% in experiment [2]; -2.97% in experiment [3]; -0.88% in experiment [4]; 5.02% in experiment [5]; 3.24% in experiment [6]. Besides, the inhibition in [7] is -5.63%; in experiment [8], -5.7%; in experiment [9], 1.93%; in experiment [10] it was -0.98%; in experiment [11], 1.28%; in [12], 8.29%. In addition, the inhibition in [13] was 43%; in experiment [14] it was 0.45%; in experiment [15] it was 11.6%; in experiment [16], 0.31%; in [17], -2.42%; in [18], 1.25%. Moreover, the inhibition in experiment [19] was determined as 0.51%; in [20], 35.9%.
